# Results reported in PubChem BioAssay (NCATS).
# Records with an inconclusive call do not appear. A call without a number means that no potency is given here. Activity calls are given as the source filed them. Unless noted, calls come from the whole dose curve; as a rule, active = well fitted curve in the direction sought with a large enough effect; inconclusive = small, poorly fitted or top-dose-only effect, or another doubt; inactive = no such curve, though single readings can be large; an effect the other way counts as inactive or inconclusive.
# Assays:
# [1] = Cytotoxicity counterscreen for inhibitors of SARS-CoV-2 cell entry (AID 1645845; calls by dose curve; note: nearly all actives have a fitted effect of over 50% in size)
# Summary of the method: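 48 h compound treatment (after 1 h preincubation), HEK293-ACE2 cells, 37 C/5% CO2; ATP luminescence endpoint; normalized to cell wells and media blanks.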
# [2] = Primary qHTS to identify inhibitors of SARS-CoV-2 cell entry (AID 1645846; calls by dose curve; note: nearly all actives have a fitted effect of over 45% in size); conditions: activity change, negative = inhibition: at 57.1 µM (top of the series) unless noted
# Summary of the method: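 Inhibition of spike-mediated entry was scored in human ACE2-transfected Expi293F cells. Particles were MLV-pseudotyped with Wuhan-Hu-1 S carrying a 19-aa C-terminal deletion; signal was luciferase after two days, scaled between spike PP and fusion-protein-free PP.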
# CRL-7250 = normal cell line; assay: qHTS assay to identify novel small-molecules to repurpose for Merkel cell carcinoma treatment (AID 1296009); conditions: MCC and control cell lines, CellTiter-Glo viability, 72 h; series mostly up to 92 µM; note: nearly all actives have a fitted effect of over 60% in size
# Summary of the method: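 72 hr, 37 degree celsius; NPC 8-pt / MIPE 11-pt dose response; compound pinned in DMSO; CellTiter-Glo, 10 min RT, luminescence; normalized to no-cell and DMSO controls.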
# [3] = P-glycoprotein substrates identified in KB-8-5-11 adenocarcinoma cell line, qHTS therapeutic library screen (AID 1346987); note: potency is the fitted concentration of half-maximal effect; nearly all actives have a fitted effect of over 65% in size
# Summary of the method: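 Steps: plate 500 KB-8-5-11 cells/well in DMEM + 10% FCS (colchicine removed); pin compounds in dose-response; incubate 72 h, 37 degree C, 5% CO2; add CellTiter-Glo, 5 min; read luminescence.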
# [4] = tested on: Zika virus NS2B-NS3 protease (unlinked complex); assay: Primary screen GU Rhodamine qHTS for Zika virus inhibitors: Unlinked NS2B-NS3 protease assay (AID 1347159); note: nearly all actives have a fitted effect of over 60% in size
# Summary of the method: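 Compounds, tested up to 114 microM, were incubated for 15 minutes with 25 nM unlinked NS2B-NS3 protease at pH 8.0. Cleavage of 1.5 microM Rhodamine110 substrate was then followed by fluorescence for 15 minutes.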
# [5] = tested on: Zika virus NS2B-NS3 protease (linked construct); assay: Primary screen NINDS Rhodamine qHTS for Zika virus inhibitors (AID 1347160); note: nearly all actives have a fitted effect of over 55% in size
# Summary of the method: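 Percent inhibition, normalized to uninhibited and enzyme-free controls, is fitted to a 4-parameter Hill equation. Fluorescence change comes from a 15-min cleavage of 1.5 microM bis-peptide Rhodamine110 substrate by 25 nM linked NS2B-NS3 at room temperature.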
# [6] = target: Calcium and integrin-binding protein 1 (Homo sapiens) (UniProt Q99828); assay: Primary qHTS for Identification of Calcium Integrin Binding Protein 1 (CIB1) Competitor (AID 1508620);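 note: GST tagged CIB1 binding a fluorescein labelled alphaIIb integrin peptide tracer; top concentration of the series differs between compounds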
# Chain of Calcium and integrin-binding protein 1 (Homo sapiens) (Q99828 whole entry, looked up): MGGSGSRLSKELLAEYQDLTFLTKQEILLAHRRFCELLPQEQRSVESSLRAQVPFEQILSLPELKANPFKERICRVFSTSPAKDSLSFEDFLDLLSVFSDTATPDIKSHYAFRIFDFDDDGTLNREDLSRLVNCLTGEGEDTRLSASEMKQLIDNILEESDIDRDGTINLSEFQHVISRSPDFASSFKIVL
# Summary of the method: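 CIB1-GST (1 uM final) and compound incubated 15 min at room temperature before adding FITC-alphaIIb peptide tracer (100 nM final). Competition for binding read by fluorescence polarization (ex 480, em 540) after another 15 min at room temperature.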
# [7] = target: Cytochrome P450 2D6 (Homo sapiens) (UniProt P10635); assay: Cytochrome P450 family 2 subfamily D member 6 (CYP2D6) small molecule antagonists: luciferase biochemical (cell-free) qHTS assay (AID 1645840; active = well fitted curve in the direction sought with a large enough effect in the repeat runs; an effect the other way counts as inactive or inconclusive; note: potency is the fitted concentration of half-maximal effect; nearly all actives have a fitted effect of over 55% in size)
# Chain of Cytochrome P450 2D6 (Homo sapiens) (P10635 whole entry, looked up): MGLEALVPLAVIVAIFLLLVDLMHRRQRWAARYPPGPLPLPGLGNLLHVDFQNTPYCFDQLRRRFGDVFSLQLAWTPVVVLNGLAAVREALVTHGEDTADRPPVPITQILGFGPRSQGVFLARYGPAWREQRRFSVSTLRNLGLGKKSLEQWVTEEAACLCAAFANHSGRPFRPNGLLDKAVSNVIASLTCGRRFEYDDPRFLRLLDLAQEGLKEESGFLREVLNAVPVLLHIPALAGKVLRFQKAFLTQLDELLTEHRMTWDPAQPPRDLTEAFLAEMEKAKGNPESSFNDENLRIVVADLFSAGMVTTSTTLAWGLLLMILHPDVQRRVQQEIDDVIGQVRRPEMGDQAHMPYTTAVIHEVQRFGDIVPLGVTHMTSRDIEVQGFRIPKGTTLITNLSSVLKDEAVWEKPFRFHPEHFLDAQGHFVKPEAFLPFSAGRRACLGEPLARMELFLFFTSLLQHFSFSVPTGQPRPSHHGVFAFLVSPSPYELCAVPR
# Summary of the method: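 P450-Glo luminescent screen: recombinant CYP2D6 enzyme–proluciferin substrate mix preincubated with compound 10 min at room temperature, then NADPH regeneration added for 1 h at room temperature. Detection reagent added for 20 min; luciferin light read as relative luminescence units.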
# [8] = target: Glutathione peroxidase 1 (Homo sapiens) (UniProt P07203); assay: Primary qHTS Assay for Inhibitors of Recombinant Selenoprotein Glutathione Peroxidase 1 (GPX1) (AID 1845191); note: nearly all actives have a fitted effect of over 65% in size
# Chain of Glutathione peroxidase 1 (Homo sapiens) (P07203 whole entry, looked up): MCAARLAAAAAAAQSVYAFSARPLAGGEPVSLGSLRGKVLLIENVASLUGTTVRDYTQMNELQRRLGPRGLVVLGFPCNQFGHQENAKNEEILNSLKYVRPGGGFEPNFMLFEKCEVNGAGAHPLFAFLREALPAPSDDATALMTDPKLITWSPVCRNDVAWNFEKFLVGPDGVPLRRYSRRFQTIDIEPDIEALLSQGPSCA
# Summary of the method: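 10 nM GPX1 + cpd, 30 min RT; start w/ 1 mM GSH, 0.5 mM cumene hydroperoxide, 0.5 mM NADPH, 100 nM GR, 0.01% BSA; buffer 50 mM Tris-HCl pH 7.5, 2 mM EDTA, 150 mM NaCl; Fl 340/450, 0 & 15 min.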
# [9] = target: Luciferin 4-monooxygenase (Photinus pyralis) (UniProt P08659); assay: Primary firefly luciferase (FLuc) qHTS assay for identification of artifact compounds. (AID 1845220); conditions: outcome: dose series up to 54.1 µM unless noted; note: nearly all actives have a fitted effect of over 60% in size
# Summary of the method: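 Cell-free, 1536-well qHTS. Buffer pH 7.6 with 0.01% Tween-20 and 0.05% BSA; 10 uM D-luciferin, 10 uM ATP; 10 nM P. pyralis luciferase; luminescence after 5 min.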
# [10] = Primary fluorescence-based thiol-reactive (MSTI) qHTS assay for identification of artifact compounds. (AID 1845221);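 note: thiol-reactive compounds lower the probe fluorescence signal; nearly all actives have a fitted effect of over 65% in size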
# Summary of the method: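 In PBS pH 7.4 with 2% DMSO, each compound met 4 uM MSTI for one hour at ambient temperature, shielded from light, before fluorescence detection.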
# [11] = tested on: Nanoluciferase (engineered Oplophorus gracilirostris luciferase); assay: Primary Nanoluciferase (NLuc) qHTS assay for identification of artifact compounds. (AID 1845222)
# Summary of the method: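 Compounds are pinned into diluted (1:55) conditioned medium of NLuc-expressing S16 cells and held 15 min at room temperature protected from light. Nano-Glo substrate follows, and luminescence is read 5 min later.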
# C33A = assay: Primary qHTS to identify gynecologic anti-cancer compounds using libraries of approved drugs and bioactive compounds (AID 1345084); conditions: Gynecologic cancer cell panel viability, ATPlite luminescence, 48 h; series mostly up to 57.5 µM; note: nearly all actives have a fitted effect of over 55% in size
# Summary of the method: (§1)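 Five-concentration response, 48 h; readout is ATP-driven luciferase luminescence.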
# CAOV3 = assay: as above; conditions: Gynecologic cancer cell panel viability, ATPlite luminescence, 48 h; series mostly up to 57.5 µM
# Summary of the method: as §1
# CASKI = assay: as above; conditions: Gynecologic cancer cell panel viability, ATPlite luminescence, 48 h; series mostly up to 57.5 µM
# Summary of the method: as §1
# Es-2 = assay: as above; conditions: Gynecologic cancer cell panel viability, ATPlite luminescence, 48 h; series mostly up to 57.5 µM
# Summary of the method: as §1
# Hek293T = assay: as above; conditions: Gynecologic cancer cell panel viability, ATPlite luminescence, 48 h, control line for the selectivity index; series mostly up to 57.5 µM
# Summary of the method: as §1
# JEG-3 = assay: as above; conditions: Gynecologic cancer cell panel viability, ATPlite luminescence, 48 h; series mostly up to 57.5 µM
# Summary of the method: as §1
# OV90 = assay: as above; conditions: Gynecologic cancer cell panel viability, ATPlite luminescence, 48 h; series mostly up to 57.5 µM
# Summary of the method: as §1
# PA-1 = assay: as above; conditions: Gynecologic cancer cell panel viability, ATPlite luminescence, 48 h; series mostly up to 57.5 µM
# Summary of the method: as §1
# Tov-21-G = assay: as above; conditions: Gynecologic cancer cell panel viability, ATPlite luminescence, 48 h; series mostly up to 57.5 µM
# Summary of the method: as §1
# Tov112D = assay: as above; conditions: Gynecologic cancer cell panel viability, ATPlite luminescence, 48 h; series mostly up to 57.5 µM
# Summary of the method: as §1
smiles,measurement,setting,value
NC1CCC(N[C@@H]2C[C@H]2c2ccccc2)CC1 (stereo not given in full),Potency,[1],inactive
same,"activity change, negative = inhibition",[2],-44.4%
same,Potency,CRL-7250,inactive
C=C1C[C@@]2(O)O[C@@]3(C[C@H]2C(C)C)[C@@H](C)CC[C@@H]13,Potency,[1],inactive
same,Potency,[2],inactive
same,Potency,CRL-7250,inactive
O=C([C@@H](Cc1cccc(C(F)(F)F)c1)NS(=O)(=O)c1cc(F)c2c(c1)CCNC2)N1CCCC1,Potency,[1],inactive
same,Potency,CRL-7250,inactive
CCNC(=O)CCC/C=C\C[C@@H]1[C@@H](/C=C/C(O)CCc2ccccc2)[C@@H](O)C[C@@H]1O (stereo not given in full),Potency,[1],inactive
same,"activity change, negative = inhibition",[2],-23.1%
same,Potency,CRL-7250,inactive
C[C@@H](CN1CCC(n2c(=O)[nH]c3cc(Br)ccc32)CC1)NC(=O)[C@@H]1C[C@H]1c1ccccc1,Potency,[3],20.6 µM (active)
same,Potency,[4],inactive
same,Potency,[5],inactive
same,Potency,[6],inactive
same,Potency,[7],13.5 µM (active)
same,Potency,[8],inactive
same,outcome,[9],inactive
same,Potency,[10],inactive
same,Potency,[11],inactive
same,Potency,C33A,inactive
same,Potency,CAOV3,inactive
same,Potency,CASKI,inactive
same,Potency,Es-2,inactive
same,Potency,Hek293T,inactive
same,Potency,JEG-3,inactive
same,Potency,OV90,inactive
same,Potency,PA-1,inactive
same,Potency,Tov-21-G,inactive
same,Potency,Tov112D,inactive
